Active and inactive are the calls of the source. No stated cut-off is given here; in the data, active means log2 fold change growth below about -1.8; inactive means the rest.
Experiment: anthelmintic activity against nematode growth – whole organism, log2 fold change (AID 1259336);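 further: growth scored by imaging after five days at 20 °C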
Conditions: C. elegans growth, anthelmintic screen; active compounds read low

log2 fold change growth, inactive:
CC(=O)N1CCN(c2ccc(Oc3ccc(Cl)cc3O)cc2)CC1 0.423
CNC1C(OC2C(OC3C(O)C(O)C(N=C(N)N)C(O)C3N=C(N)N)OC(C)C2(O)C=O)OC(CO)C(O)C1O (centres undefined) -0.00587
CCc1ccccc1-n1c(C)cn2c3c(=O)n([C@H](C(=O)OC)C(C)C)c(=O)n(C)c3nc12 0.456
CCCCc1ccc(NC(=O)Nc2ccc(O[C@H]3CCCC[C@@H]3N(C)c3ccccc3)c(F)c2)cc1 -0.0752
Clc1ccc(CCNc2cc(-c3ccccc3)nc3ncnn23)cc1 -0.81
C[C@H]1c2cccc(O)c2C(O)=C2C(=O)[C@]3(O)C(O)=C(C(N)=O)C(=O)[C@@H](N(C)C)[C@@H]3[C@@H](O)[C@@H]21 0.805
O=C(Nc1nnc(-c2ccc(Cl)cc2)o1)c1cccc(C(F)(F)F)c1 -1.36
FC(F)(F)c1ccc(N(c2cccnc2)C2CCN(c3ccc(C(F)(F)F)cn3)CC2)cc1 -0.44
C[C@]1(COc2ccc(N3CCC(Oc4ccc(OC(F)(F)F)cc4)CC3)cc2)Cn2cc([N+](=O)[O-])nc2O1 0.162
COC(=O)c1cccc2oc(-c3cccc(OC)c3NC(=O)c3cc(-c4ccccc4)on3)nc12 -0.13
Clc1ccc(Cl)c(CO[C@H]2CCCC[C@@H]2n2ccnc2)c1 0.0539
c1ccc(Oc2ccc(-c3cc(N4CCOCC4)n[nH]3)cc2)cc1 0.348
COc1cc(C2=NCCN2)ccc1-c1cn(-c2cccc(C3=NCCN3)c2)nn1 -0.121
CC(C)[C@H](Oc1cccc2ccccc12)C(=O)O 0.534
CCOc1ccc(OCC(=O)Nc2cc(C)cc(C)c2)cc1 -0.0899
C[C@H]1COC2(CCN(c3nc(=O)c4cc(C(F)(F)F)cc([N+](=O)[O-])c4s3)CC2)O1 -0.284
CN1CCC(c2cc(-c3ccncc3)c(-c3ccc(F)cc3)[nH]2)CC1 -0.12
CC1(C)Cc2c(c(N3CCOCC3)nc3snc(Br)c23)CO1 0.562
CCc1ccc(S(=O)(=O)Nc2cc(CN3CCN(CCC(C)C)CC3)ccc2C)cc1 0.554
Cc1nc2ccccn2c1C(=O)NCc1ccc(Cl)cc1 0.244
O=C(NCc1ccco1)N1CCN(Cc2ccc(Cl)s2)CC1 0.334
Cc1cc(Cl)c(S(=O)(=O)N2CCCC2)cc1OCC(=O)NC1CCCCC1 -0.00734
CCOC(=O)c1c(NC(=O)c2c(F)c(F)c(F)c(F)c2F)sc(C(N)=O)c1C 0.119
CC(C)N=c1cc2n(-c3ccc(Cl)cc3)c3ccccc3nc-2cc1Nc1ccc(Cl)cc1 0.0581
N#Cc1ccc(-c2cnc(N)c(-c3ccc(C(N)=O)cc3)n2)cc1 -0.619
Cc1ccc2cc([C@@H]3NC(=O)c4ccccc4N3)c(Cl)nc2c1 -0.0454
NC(=O)c1cc(-c2ccsc2)ccc1OCCOc1ccccc1 0.0714
CC(=O)NC[C@H]1CN(c2ccc(-c3ccc(CO)cc3)c(F)c2)C(=O)O1 0.592
CC[C@H](C)NC(=O)c1ccc(NC(=O)C2(c3ccccc3)CCCC2)cc1 0.546
Nc1nc2ccc(-c3cncc(Oc4ccc(F)cc4)c3)cc2[nH]1 0.264
Clc1cccc(CO[C@H]2CCc3ccccc3[C@@H]2n2ccnn2)c1 0.571
N#Cc1ccc(-c2ccc(OCC(N)=O)cc2)cc1 -0.349
O=[N+]([O-])c1cn2c(n1)OC[C@@H](OCc1ccc(OC(F)(F)F)cc1)C2 -0.142
COc1cccc2c(C)nc(N=C(N)N)nc12 0.0276
O=C([C@@H](c1ccc(Cl)cc1)c1cccnc1)N1CCN(c2ccc(C(F)(F)F)cc2)CC1 -0.994
O=C(Nc1cccc(Cl)c1)c1cnc(N2CCN(c3ccncc3)CC2)c(Cl)c1 -0.57
C[C@H](c1ccc2c(c1)CCCC2)N(C)c1ncc2c(N)nc(N)nc2n1 0.0756
CNc1nnc(Sc2cnn(-c3ccccc3)c(=O)c2Cl)s1 -0.948
C[C@@H](c1cc(Cl)cc(Cl)c1)N(C)c1ncc2c(N)nc(N)nc2n1 -0.371
